Experiment in all cases: NCI-60 one-dose screen, 48 h (100 = growth as untreated, 0 = no growth, -100 = all killed)
What all share (conditions): 10 µM unless noted

Assay [1] concerns SK-MEL-2 melanoma.
The test system of assay [2] is EKVX NSCLC.
In assay [3] the test system is SN12C renal.
Assay [4] has as its system UO-31 renal.
The subject of assay [5] is TK-10 renal.
Assay [6] has as its system ACHN renal.
Assay [7] relates to CAKI-1 renal.
Assay [8] relates to A498 renal.
Assay [9] relates to CCRF-CEM leukemia.
For assay [10], the system named is MOLT-4 leukemia.
Assay [11] concerns SR leukemia.
Assay [12] relates to RPMI-8226 leukemia.
In assay [13] the test system is OVCAR-8 ovarian.
For assay [14], the system named is OVCAR-5 ovarian.
Assay [15] relates to OVCAR-4 ovarian.
The test system of assay [16] is SK-OV-3 ovarian.
The test system of assay [17] is IGROV1 ovarian.
The test system of assay [18] is OVCAR-3 ovarian.
The subject of assay [19] is HS 578T breast.
Assay [20] deals with NCI/ADR-RES ovarian.

This passage reports growth results from PubChem BioAssay (NCI).

This is part of a sample that, as a whole, favours compounds with a hit. Of some 83,000 tested, about 20% had one in any assay.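 The test compound was applied at a single concentration to cells in 96-well plates for 48 hours, and percent growth was recorded.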 Values without a mark were called inactive. Calls of active or inactive are those of the source. How the source made its calls: active means growth percent below 10; inactive means the rest.

For `C=C1C(=O)O[C@H]2[C@H]1CC/C(COC(=O)c1cc3cc(OC)ccc3[nH]1)=C\CC[C@@]1(C)O[C@@H]21`, the growth in assay [1] was -76.2% (active); in [2], -86.2% (active); in assay [3] it was -80.8% (active); in [4], -95.6% (active); in [5], -97% (active); in assay [6], -93.9% (active). In addition, the growth in assay [7] was -95.1% (active); in assay [8], -95.3% (active); in assay [9], -21% (active); in [10], -14.6% (active); in [11], -21.1% (active); in assay [12] it was -20.3% (active). Besides, the growth in [13] is -66.9% (active); in assay [14], -58.6% (active); in assay [15], -81.5% (active); in assay [16], 50.6%; in assay [17] it was -77.1% (active); in [18] it was -97.4% (active). The growth in assay [19] was -3.89% (active); in assay [20], -0.39% (active).
As for `Cc1cc(C)nc(SC2=C(Nc3ccc(C)c(Cl)c3)C(=O)N(Cc3ccccc3)C2=O)n1`, the growth in assay [1] was 85.3% [30 µM]; in [2] it was 52.7% [30 µM]; in [3] it was 66.9% [30 µM]; in assay [4], 16.7% [30 µM]; in assay [5], 84.8% [30 µM]; in assay [6], 81% [30 µM]. In addition, the growth in assay [7] was 54.3% [30 µM]; in assay [8] it was 69.5% [30 µM]; in assay [9], 35.3% [30 µM]; in assay [10] it was 7.47% [30 µM] (active); in assay [11] it was 25.4% [30 µM]; in assay [12], 7.62% [30 µM] (active). Besides, the growth in assay [13] is 45.3% [30 µM]; in assay [14] it was 103% [30 µM]; in assay [15], 58.2% [30 µM]; in assay [16], 99% [30 µM]; in assay [17] it was 45.1% [30 µM]; in [18] it was 69% [30 µM]. Besides, the values for the growth in assay [19] and in assay [20] were 72.1% [30 µM] and 62.8% [30 µM], respectively.
Regarding `Cc1[nH]c(-c2cc(N)ccc2Cl)c2c1C(=O)CCCC2`, the growth in assay [1] is 31%; in assay [2], 36.5%; in assay [3], 35%; in assay [4], 10.1%; in assay [5] it was 1.81% (active); in assay [6], 19.8%. Moreover, the growth is 2.45% (active) in assay [7]; 27% in assay [8]; 52.3% in [9]; 52.7% in assay [10]; 44.8% in [11]; 12.7% in assay [12]. For the same molecule, the growth is 22.2% in assay [13]; 49.3% in assay [14]; 36.4% in assay [15]; 11.7% in [16]; 20.6% in [17]; 30.4% in [18]. Moreover, the growth in [19] is 7.36% (active); in assay [20], 33%.
On to `O=C(Nc1ccccc1Cl)c1ccc(NC2=C(Cl)C(=O)N(C3CCCCC3)C2=O)cc1`, for which the growth in assay [1] is 104% [30 µM]; in [2] it was 98.5% [30 µM]; in assay [3], 97.6% [30 µM]; in assay [4] it was 75.8% [30 µM]; in assay [5], 88.5% [30 µM]; in assay [6], 78.9% [30 µM]. In addition, the growth is 20.5% [30 µM] in [7]; 123% [30 µM] in assay [8]; 39.6% [30 µM] in [9]; 40.8% [30 µM] in assay [10]; -22.2% [30 µM] (active) in [11]; 23.6% [30 µM] in assay [12]. Besides, the growth in [13] is 28.9% [30 µM]; in assay [14], 109% [30 µM]; in [15], 68.9% [30 µM]; in [16], 109% [30 µM]; in assay [17], 78.2% [30 µM]; in assay [18], 15.9% [30 µM]. Besides, the growth in assay [19] was -0.344% [30 µM] (active); in [20] it was 78.4% [30 µM].
In the case of `O=C(O)COc1ccc(Cl)cc1C1CCCCC1`, the growth in assay [1] is 103%; in [2], 117%; in assay [3] it was 98.5%; in assay [4], 87.6%; in assay [5], 101%; in assay [6], 107%. The growth in assay [7] is 99.4%; in assay [8] it was 90.2%; in assay [9] it was 92.1%; in [10], 87.9%; in assay [11] it was 95.4%; in assay [12], 102%. In addition, the growth is 103% in assay [13]; 107% in assay [14]; 109% in assay [15]; 107% in assay [16]; 117% in assay [17]; 115% in assay [18]. The values for the growth in assay [19] and in assay [20] were 105% and 104%, respectively.
As for `Cc1ccc(-c2onc3c(=O)[nH]nc(-c4ccccc4)c23)cc1`, the growth in assay [1] is 25.6%; in assay [2] it was 39%; in assay [3] it was 37.4%; in assay [4] it was 47.7%; in assay [5], 55%; in assay [6], 56.9%. The growth in assay [7] is 33.9%; in assay [8], 30%; in assay [9], 20.5%; in [10], 26%; in [11], 28%; in assay [12], 17.9%. The growth in [13] is 36.7%; in [14] it was 62.3%; in [15], 67.3%; in assay [16], 14.9%; in [17], 52.4%; in [18], 7.2% (active). For the same molecule, the values for the growth in assay [19] and in assay [20] were 16.7% and 25.2%, respectively.
For the molecule `CC(=O)NCC1c2c(n(C)c3c(Cl)c(Cl)ccc23)C(=O)NC1(C)C` (stereo not given), the growth was 103% in assay [1]; 90.7% in assay [2]; 85.5% in assay [3]; 84.6% in [4]; 89.5% in assay [5]; 95.1% in [6]. Besides, the growth in assay [7] is 77.4%; in assay [8], 93%; in assay [9], 107%; in assay [10] it was 84.9%; in assay [11] it was 75.2%; in [12], 100%. Moreover, the growth in [13] was 91.3%; in assay [14], 88.7%; in [15] it was 103%; in [16], 116%; in assay [17], 96.5%; in assay [18], 107%. Also, the growth in [19] is 104%; in assay [20], 88.1%.
